From PubChem BioAssay (NCI)
The panel holds about 83,000 compounds, 20% with a hit somewhere; the sample as a whole holds those more often.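 Results are percent growth after 48 hours of single-concentration exposure. 100 means growth as in untreated cells, lower positive values show inhibition; negative values down to -100 show cell death.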 Calls of active or inactive are those of the source. Rule for the calls: active = growth percent below 10; inactive = the rest.

How the values were obtained:
Assay in all cases: NCI-60 one-dose screen, 48 h (100 = growth as untreated, 0 = no growth, -100 = all killed)
Details in all cases: 10 µM unless noted
[1] = test system: SR leukemia
[2] = test system: RPMI-8226 leukemia
[3] = test system: OVCAR-8 ovarian
[4] = test system: OVCAR-5 ovarian
[5] = test system: OVCAR-4 ovarian
[6] = test system: SK-OV-3 ovarian
[7] = test system: IGROV1 ovarian
[8] = test system: OVCAR-3 ovarian
[9] = test system: HS 578T breast
[10] = test system: NCI/ADR-RES ovarian

Measured: growth

COc1ccc(C(=O)c2cc3c(N)c(C(=O)Nc4ccc(Br)cc4)sc3nc2C)cc1
active: [5] 0.804%
inactive: [1] 51.5% | [2] 77% | [3] 37.2% | [4] 88% | [6] 62.1% | [7] 85.9% | [8] 65.4% | [9] 32.3% | [10] 70%

N#C/C(=C\c1ccc(Br)cc1)n1nnc2cccc(F)c21
inactive: [1] 10.1% | [4] 10.5% | [5] 17.5% | [6] 78.3%
active: [2] -19.6% | [3] 8.42% | [7] 4.13% | [8] -31.5% | [9] -11.1% | [10] 3.27%

FC(F)(F)Oc1cccc(-c2cc(NCCCCCCNc3cc(-c4cccc(OC(F)(F)F)c4)nc4ccc(N5CCCC5)cc34)c3cc(N4CCCC4)ccc3n2)c1
inactive: [6] 89.8% | [10] 21.6%
active: [1] -40.7% | [2] -34.3% | [3] -50.2% | [4] -29.4% | [5] -72.7% | [7] -64% | [8] -95.9% | [9] -4.44%

N/C(=N\N=C\c1cc2ccccc2[nH]1)N/N=C/c1cc2ccccc2[nH]1
active: [1] 6.87%
inactive: [2] 88.2% | [3] 97.4% | [4] 109% | [5] 83% | [6] 88.6% | [7] 64.4% | [8] 93.9% | [9] 90.3% | [10] 100%

CCOC(=O)c1c(O)cc(-c2ccccc2)cc1-c1sc(N(C)Cc2ccccc2)nc1Cl
inactive: [1] 93.4% | [2] 95.2% | [3] 97.8% | [4] 89.4% | [5] 102% | [6] 95.7% | [7] 108% | [8] 106% | [9] 88.6% | [10] 102%

c1ccc(N2N=C(c3cccc(Nc4ccncc4)c3)CC2c2ccc3c(c2)OCO3)cc1 (stereo not given)
inactive: [3] 21.7% | [4] 43.7% | [5] 33.6% | [6] 22.1% | [7] 16% | [9] 23.8%
active: [1] 4.46% | [2] 2.64% | [8] 7.28% | [10] -1.79%

O=S(=O)(c1ccccc1)N1CCCc2ccccc21
inactive: [1] 103% | [2] 93.1% | [3] 99% | [4] 103% | [5] 113% | [6] 105% | [7] 99.5% | [8] 102% | [9] 93.2% | [10] 107%

COC(=O)Nc1nc2ccc(C(=O)c3cccc(I)c3)cc2[nH]1
inactive: [4] 28.6% | [5] 28.3% | [6] 30.3% | [7] 14.9% | [9] 13.6%
active: [1] -3.68% | [2] 7.16% | [3] 6.51% | [8] -5.1% | [10] -0.725%

COc1cc(/C=C/C(=O)c2ccc(Nc3ncnc4ccccc34)cc2)cc(OC)c1
inactive: [3] 57.5% | [4] 101% | [5] 79.8% | [6] 128% | [7] 60.2% | [8] 36.4% | [9] 82.4% | [10] 73.6%
active: [1] 0.253% | [2] 2.26%

COc1cc(C(=O)/C=C/c2c(C)n([O-])c3ccc(Cl)cc3[n+]2=O)cc(OC)c1OC
active: [1] -5.8% | [2] -35.2% | [7] -30.3%
inactive: [3] 23% | [4] 86.6% | [5] 70.7% | [6] 87.3% | [8] 23.2% | [9] 86.3% | [10] 39%

CCN1C(=O)/C(=c2\sc3n(c2=O)NC2C(N=3)N(CC)C(=O)N2CC)c2ccccc21 (stereo not given)
inactive: [1] 22.7% | [2] 64.9% | [3] 46.5% | [4] 53.8% | [5] 46% | [6] 70.2% | [7] 41.6% | [9] 37% | [10] 12.1%
active: [8] -12.7%

Cc1ccccc1CNc1ccc(N2CCOCC2)cc1
inactive: [1] 86.3% | [2] 110% | [3] 96.3% | [4] 103% | [5] 87.7% | [6] 131% | [7] 108% | [8] 101% | [9] 108% | [10] 99.2%

c1ccc2c(-c3c4ccsc4cc4[nH]c5ccccc5c34)c[nH]c2c1
inactive: [1] 25.7% | [2] 14.8% | [3] 56.9% | [4] 75.2% | [5] 40.8% | [6] 49.5% | [7] 38.1% | [8] 13.8% | [9] 33.4% | [10] 20.4%

Cc1ccccc1-c1cc(Cc2ccc(F)cc2)c(=O)[nH]n1
inactive: [2] 50.9% | [3] 90.4% | [4] 106% | [5] 103% | [6] 98.2% | [7] 97.4% | [8] 104% | [9] 99.9% | [10] 102%
active: [1] -21.2%

COc1ccc(-c2nc(N/N=C/c3cccc(Br)c3)nc(N3CCOCC3)c2C#N)cc1
inactive: [2] 35.8% | [3] 69.9% | [4] 111% | [5] 81.2% | [6] 97.1% | [7] 89.1% | [8] 74.6% | [9] 68% | [10] 83.3%
active: [1] -21.3%

O=C(N/N=C/c1ccncc1)c1ccccc1Nc1cccc(C(F)(F)F)c1
inactive: [2] 52.3% | [3] 79.1% | [4] 89.5% | [5] 66% | [6] 86.4% | [7] 86.8% | [8] 64.7% | [9] 103% | [10] 70.7%
active: [1] 4.74%

Cc1cc(NC(=O)c2cnc(N3CCN(CCOCCOCCOCCOCCC(=O)N[C@H](C(=O)N4C[C@H](O)C[C@H]4C(=O)N[C@@H](C)c4ccc(-c5scnc5C)cc4)C(C)(C)C)CC3)cn2)c2ncccc2c1
inactive: [3] 20.7% | [4] 80.4% | [5] 14.7% | [6] 63.9% | [10] 90.5%
active: [1] 7.46% | [2] -26.5% | [7] -37.8% | [8] -30.8% | [9] 6.9%

O=C(CN1CCOCC1)Nc1ccc2ncnc(Nc3ccc(Oc4cccc(F)c4)c(Cl)c3)c2c1
inactive: [1] 84.1% | [2] 55.7% | [3] 68.6% | [4] 68.7% | [5] 73.4% | [6] 13.9% | [7] 19.9% | [8] 55.6% | [9] 86.6% | [10] 60%

CC(C)(C)OC(=O)N1C/C(=C\c2ccoc2)C(=O)/C(=C/c2ccoc2)C1
inactive: [3] 101% | [4] 97% | [5] 100% | [6] 99.5% | [7] 95.6% | [8] 106% | [9] 90.6% | [10] 97.6%
active: [1] -8.41% | [2] -23%

COc1ccc(-c2nc(SCCC(C)C)nc(N/N=C(/C)c3ccc(C)cc3)c2C#N)cc1
inactive: [1] 91.2% | [2] 88% | [3] 88.1% | [4] 85.4% | [5] 103% | [6] 95.7% | [7] 84.7% | [8] 102% | [9] 85.1% | [10] 89.8%

COc1cccc2c1C(=O)c1c(O)c3c(c(O)c1C2=O)C[C@@](O)(C(=O)CO)C[C@@H]3O[C@H]1C[C@H](N)[C@@H](O)[C@H](C)O1
inactive: [4] 15.2% | [7] 18.4% | [10] 70.5%
active: [1] -2.27% | [2] 6.05% | [3] 7.14% | [5] 7.72% | [6] 7.22% | [8] -0.462% | [9] -18.2%

O=C(NNc1nc(Cl)nc(N2CCN(C(c3ccccc3)c3ccccc3)CC2)n1)c1ccccc1
active: [1] -37.4% | [3] 3.15% | [5] -16.1% | [7] -92.6% | [8] -90.5%
inactive: [2] 57.8% | [4] 88.7% | [6] 128% | [9] 36.3% | [10] 20.7%

C=C(C)[C@@H]1CC[C@]2(C(=O)NCC(=O)OC)CC[C@]3(C)[C@H](CC[C@@H]4[C@@]5(C)Cc6c([nH]c7ccccc67)C(C)(C)[C@@H]5CC[C@]43C)[C@@H]12
inactive: [1] 47% | [2] 53.2% | [3] 85.4% | [4] 100% | [5] 66.5% | [6] 84.5% | [7] 85.1% | [8] 64.6% | [9] 95% | [10] 91%

CCCCCCCCOc1ccc(/C=N/Nc2cc(C)nc3ccc(Cl)cc23)cc1
inactive: [4] 27.1% | [6] 90.3% | [9] 46.9%
active: [1] -23.3% | [2] -3.13% | [3] -34.3% | [5] -69.7% | [7] -84.6% | [8] -93.1% | [10] -22%
